Measurements reported in PubChem BioAssay AID1159580 (chemical genetic matrix, 2015).
The whole screen tested about 5,500 compounds, of which about 2,000 (36%) were called active. Roughly 18% stayed inconclusive and do not appear here. No stated cut-off is given here; in the data, active means normalized growth mostly below about 0.91 (no sharp cut-off); inconclusive means no clear call, values can overlap the other calls; inactive means mostly above about 0.92. This is one part of the list.

Assay: chemical genetic growth profiling, strain panel (AID 1159580);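 further: tested at 20 µM; growth read once vehicle control cultures reached saturation at 30 °C; 1 = growth at the plate median or of vehicle wells; lower values mean less growth of the strain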
Conditions: S. cerevisiae deletion strains, growth OD

Measured: normalized growth

CCC(C)N(C)C(=O)c1cc2ccccc2c(-c2ccccc2Cl)n1 (centres undefined)
inactive: locus YAL040C, strain CLN3, active compounds read low 0.965 | locus YDR363W, strain ESC2, active compounds read low 0.973 | locus YER002W, strain NOP16, active compounds read low 1.03 | locus YGR078C, strain PAC10, active compounds read low 0.998 | locus YNL175C, strain NOP13, active compounds read low 1 | locus YNL197C, strain WHI3, active compounds read low 0.95 | locus YNL224C, strain SQS1, active compounds read low 0.988 | locus YNL322C, strain KRE1, active compounds read low 0.987 | locus YOR083W, strain WHI5 (second series), active compounds read low 0.955
